The panel holds about 83,000 compounds, 20% with a hit somewhere; the sample as a whole holds those more often.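 Activity criterion: percent growth below 10, measured after cells in 96-well plates were exposed to a single compound concentration for 48 hours.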 Values without a mark were called inactive. Calls of active or inactive are those of the source.
Test system: SK-MEL-5 melanoma
Assay: NCI-60 one-dose screen, 48 h (100 = growth as untreated, 0 = no growth, -100 = all killed)
Settings: 10 µM unless noted
Experimental: Growth inhibition of the SK-MEL-5 human tumor cell line is measured as a screen for anti-cancer activity. Cells are grown in 96 well plates and exposed to the test compound for 48 hours. Compounds are tested at a single concentration, which is 10^-5 M for most compounds. The reported endpoint is percent growth (GI% or GIPRCNT), where numbers from 0 - 100% represent growth inhibition, and numbers from -100% - 0 represent cell death. For example, a value of 40 represents 60% growth inhibition. A value of 0 means no net growth occurred over the course of the experiment. A value of -40 indicates 40% of cells at the beginning of the experiment died by the end of the experiment. A value of -100 means all cells are dead at the end of the experiment.
NCI-60 Human Tumor Cell Lines Screen was performed using the standard one-dose NCI protocol, which is described in more detail at https://dtp.cancer.gov/discovery_development/nci-60/default.htm.
Compounds with GIPRCNT values below 10 were considered active. Activity score was based on GIPRCNT using the following formula: […]
Score is 0 for GIPRCNT values of 100 or above, 50 for GIPRCNT values of 0, and 100 for GIPRCNT values of -100.

SMILES | growth
O=C(CN1CCN(C(=O)c2ccco2)CC1)Nc1ccc(Cl)cc1C(=O)c1ccccc1Cl | 51.1%
CCOC(=O)CCN(C)C1=Nc2ccc(Cl)cc2C(c2ccccc2)=[N+]([O-])C1 | 100%
CC12CCC3C(C=CC4=C(N)C(=O)CCC43C)C1CCC2=O (stereo not given) | 69.7%
O=C(Nc1ccc([As]=[As]c2ccc(NC(=O)c3ccccc3)cc2)cc1)c1ccccc1 (stereo not given) | -99.6% (active)
Cc1ccc(C(Cc2ccccc2)NCCO)cc1 (stereo not given) | 98.4%
O=[N+]([O-])c1c(Br)sc(Br)c1[N+](=O)[O-] | 51.4%
CC[C@H](C)[C@H](NC(=O)c1nccn1C)C(=O)N(C)[C@H](C[C@@H](OC(C)=O)c1nc(C(=O)N[C@@H](Cc2ccccc2)C[C@H](C)C(=O)OC)cs1)C(C)C | -0.799% (active)
CC(C)OC(=O)[C@H](C)NP(=O)(Oc1ccccc1)C1CCCN(O)C1=O (stereo not given in full) | 99.2%
CC1CN1CCCCN1CC1C (stereo not given) | 107%
C/C(=C\c1cc(C(F)(F)F)nn1CCNC(=O)OC(C)(C)C)[C@@H]1C[C@@H]2O[C@]2(C)CCC[C@H](C)[C@H](O)[C@@H](C)C(=O)C(C)(C)[C@@H](O)CC(=O)O1 | 38.8%
CO[C@H]1CC[C@@]2(C)C(=CC[C@@H]3[C@@H]2CC[C@]2(C)C(=O)C(=O)C[C@@H]32)C1 | 99%
CCOP(=O)(NC[C@H]1O[C@](O)(CO)[C@@H](O)[C@@H]1O)OCC | 96.5%
O=P(Oc1ccc(Cl)cc1)(N1CC1)N1CC1 | 86.2%
CCN(CC)CCOC(=O)C(OC(C)C)(c1ccccc1)c1ccccc1 | 97.6%
COc1cc2c(=O)n(C3CCCCCCC3)c3c4cc[nH]c4ncc3c2cc1OC | 64.2%
C[C@]12C[C@@H](CO)[C@H](O)C[C@@H]1CC[C@@H]1[C@@H]2CC[C@]2(C)[C@@H](O)CC[C@@H]12 | 103%
Clc1ccc(N2COOC3(OOC2)C2CC4CC(C2)CC3C4)cc1 | 55.5%
N#Cc1c(Br)n(C2OC(CO)C(O)C2O)c2ncnc(N)c12 (stereo not given) | 95.9%
CC1=C(CCCOC(=O)CN)C2=C(C)C3(CC3)[C@@](C)(O)C(=O)C2=C1 | 92.2%
CCCCCCCCCCCCCCCCCC1OC[C@H](COC(=O)O[C@@H](C(=O)O[C@H]2C[C@@]3(O)[C@@H](OC(=O)c4ccccc4)[C@@H]4[C@]5(OC(C)=O)CO[C@@H]5C[C@H](O)[C@@]4(C)C(=O)[C@H](OC(C)=O)C(=C2C)C3(C)C)[C@@H](NC(=O)c2ccccc2)c2ccccc2)O1 (stereo not given in full) | 75.6%

SMILES | growth
CCCc1cc(O)c2c3c(c(=O)oc2c1)CN(C)CC3 | 42.3%
CCC(=O)Nc1ccc(Cl)c(Cl)c1 | 101%
COP(=O)(OC)C(O)c1ccc(Cl)cc1 (stereo not given) | 98.7%
O=C1OCCC1Br (stereo not given) | 103%
C[C@@H]1CCC2[C@@H](C)[C@H](OC(=O)CCC(=O)NCCNC(=O)Cc3cc(=O)oc4cc(N(C)C)ccc34)O[C@@H]3O[C@]4(C)CC[C@@H]1C23OO4 (stereo not given in full) | 33.2%
Cn1cc(-c2csc(-c3cn(CCCCN4CCCCC4)c4ccccc34)n2)c2cccnc21 | -92.1% (active)
COC(=O)[C@@H](C)C[C@H](Cc1ccccc1)NC(=O)c1csc([C@@H](C[C@H](C(C)C)N(C)C(=O)[C@@H](NC(=O)[C@H]2CCCCN2C)c2ccc(F)cc2)OC(C)=O)n1 | -46.3% (active)
CNC12C3C4C1C1C2C3C41C(=O)N[C@H](C(=O)N(C)[C@H](C[C@@H](OC(C)=O)c1nc(C(=O)N[C@@H](Cc2ccccc2)C[C@H](C)C(=O)OC)cs1)C(C)C)C1CC1 (stereo not given in full) | -54.4% (active)
COC(=O)CC12CC(NC(=O)c3csc([C@@H](C[C@H](C(C)C)N(C)C(=O)[C@@H](NC(=O)[C@H]4CCCCN4C)C(C)C)OC(C)=O)n3)(C1)C2 | -30.2% (active)
CCN1C(=O)C(=C/C=C/c2ccccc2)C(=O)N(CC)C1=O | 89.8%
O=C(Nc1ccc(O)cc1)C(Cl)(Cl)Cl | 100%
NC(N)=N/N=C\c1c[nH]c2ccc(Br)cc12 | 67.6%
C[C@@H]1C[C@@]2(C)[C@@H](CC[C@@H]3[C@@H]2CC[C@]2(C)C(=O)CC[C@@H]32)CC1=O | 114%
C[n+]1c(/C=C/c2ccc(N(CCCl)CCCl)cc2)sc2ccccc21 | 61.1%
O=C(Nc1ccc(Br)cc1)c1cc(Br)cc(Br)c1O | -71% (active)
COc1ccc(S(=O)(=O)Nc2c(/C=C\c3cc(OC)c(OC)c(OC)c3)ccc(OC)c2O)cc1OC | -34.9% (active)
CCCCCCCC[N+](C)(CCCCCCCC)CCCCCCCC | -100% (active)
Cc1cc(N(CCCl)CCCl)ccc1C=Nc1ccccc1-c1ccccc1 | 85.7%
CCc1ccccc1[C@@H]1C[C@]2(C)CCO[C@@H]2OO1 | 102%
O=C1C(=Cc2cn(Cc3ccccc3)c3ccccc23)C(=O)N(Cc2ccccc2)C(=O)N1Cc1ccccc1 | 104%

— PubChem BioAssay (NCI)
